According to PubChem BioAssay (NCI):
The panel holds about 83,000 compounds, 20% with a hit somewhere; the sample as a whole holds those more often.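 Results are percent growth after 48 hours of single-concentration exposure. 100 means growth as in untreated cells, lower positive values show inhibition; negative values down to -100 show cell death.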 A number with no mark means an inactive call. Calls of active or inactive are those of the source. Rule for the calls: active = growth percent below 10; inactive = the rest.

How the values were obtained:
Assay in all cases: NCI-60 one-dose screen, 48 h (100 = growth as untreated, 0 = no growth, -100 = all killed)
Conditions in all cases: 10 µM unless noted
BT-549 breast = test system: BT-549 breast
MDA-MB-435 melanoma = test system: MDA-MB-435 melanoma
SW-620 colon = test system: SW-620 colon
MCF7 breast = test system: MCF7 breast
HCT-116 colon = test system: HCT-116 colon
HCC-2998 colon = test system: HCC-2998 colon
KM12 colon = test system: KM12 colon

SMILES | growth (BT-549 breast) | growth (MDA-MB-435 melanoma) | growth (SW-620 colon) | growth (MCF7 breast) | growth (HCT-116 colon) | growth (HCC-2998 colon) | growth (KM12 colon)
COc1ccc(N/N=C/c2c(-c3ccc(S(C)(=O)=O)cc3)nc3ccccn23)cc1 | 60.5% | 34.1% | 30.1% | 24.3% | 32.5% | 49.3% | 
CS(=O)(=O)c1ccc(-c2nc3ccccn3c2C=Nc2ccc(Cl)cc2)cc1 | 74.3% | 56.7% | 63% | 87.7% | 52.1% | 95.8% | 
CC(C)(C)OC(=O)N1C(=O)c2c(c3c4ccccc4[nH]c3c3ccc4ccccc4c23)C1=O | 61.7% | 40.3% | 57.2% | 34.5% | 58.8% | 82.6% | 
CN(C)CCCNc1c2ccc(Cl)cc2nc2c1oc1ccc(Cl)cc12 | 79.9% | -74.3% (active) | -79% (active) | -76.4% (active) | -93.7% (active) | -85.1% (active) | -56.3% (active)
Cc1ccccc1NC(=O)/C=C/c1ccc(OCCOc2ccc3c(C)cc(=O)oc3c2)cc1 | 87.8% | 90.4% | 98.6% | 85.7% | 97.7% | 114% | 
O=C1c2c(c3c4cccnc4[nH]c3c3ccc4ccccc4c23)C(=O)N1CCO | 86.8% | 85.1% | 57.6% | 30.2% | 60.2% | 101% | 
O=C(N/N=C/c1ccc[nH]1)c1[nH]c2ccc(Br)cc2c1-c1ccccc1 | -12.5% (active) | 2.21% (active) | 22.8% | 3.98% (active) | 0.0164% (active) | 17.2% | 10.4%
O=c1/c(=C\c2ccc(-c3ccccc3)o2)sc2nc(-c3ccccc3)nn12 | 119% | 101% | 104% | 99.1% | 103% | 113% | 
OC1CCN(CCCOc2c3ccccc3nc3c2oc2ccccc23)CC1 | 7.19% (active) | -10.5% (active) | 1.37% (active) | 0.978% (active) | 3.79% (active) | -12.4% (active) | 5.22% (active)
O=C1/C(=C/C2=Cc3ccccc3OC2)SC(=S)N1c1ccc(F)cc1 | 100% | 101% | 107% | 90.6% | 99.1% | 107% | 97.5%
N[C@@H](Cc1cn(-c2c3ccccc3nc3ccccc23)nn1)C(=O)O | 117% | 104% | 105% | 73.9% | 106% | 117% | 
N#Cc1c(-c2ccc(Cl)cc2)nc2c(-c3ccccc3)c(Nc3ccccc3)nn2c1N | 94.4% | 58.7% | 40.6% | 47.9% | 20.7% | 90.7% | 60%
CNC(=O)c1cc(-c2ccc(NC(=O)Nc3ccc(N4CCOCC4)c(C(F)(F)F)c3)cc2)nc2cccnc12 | 84.8% | 72.6% | 72.3% | 12.3% | 52.3% | 79.9% | 
COc1cc(OC)c(C2SCC(=O)N2Nc2ncnc3ccccc23)cc1OC (centres undefined) | 105% | 103% | 105% | 91.8% | 107% | 111% | 107%
N#Cc1c(-c2ccc(Cl)cc2)nc(SCc2ccc(F)cc2)nc1N1CCNCC1 | 101% | 69.3% | -80.2% (active) | -19.3% (active) | -93.8% (active) | -31.8% (active) | 33.6%
OC1CCc2c(-c3ccc4ncnc(N5CCc6cc(F)c(Cl)cc65)c4c3)cncc21 (centres undefined) | 46.5% | 62.7% | 85.1% | 23.4% | 66.9% | 72.1% | 66.2%
COc1ccc(C(=O)/C=C/c2ccc(Oc3nc(NCCO)nc(N4CCOCC4)n3)c(OC)c2)cc1 | 90.9% | 44.5% | 0.395% (active) | 12.7% | 10.6% | 99.8% | 28.9%
Cc1ccc(-c2nc(C(Cl)Cl)nc3cc(-c4ccccc4)nn23)cc1 | 53.6% | 16.1% | -40.3% (active) | 25.4% | 11.8% | -55.8% (active) | -6.93% (active)

SMILES | growth (BT-549 breast) | growth (MDA-MB-435 melanoma) | growth (SW-620 colon) | growth (MCF7 breast) | growth (HCT-116 colon) | growth (HCC-2998 colon) | growth (KM12 colon)
CCOc1ccc([C@H]2C(C(=O)c3ccc(Cl)cc3)C3(N[C@@H]2c2ccccc2)C(=O)Nc2ccc(Br)cc23)cc1 (some centres undefined) | 71.9% | 28.5% | 24.6% | 9.08% (active) | 4.78% (active) | 0.672% (active) | -10.8% (active)
C#Cc1nc(C2=C(C)C(O)/C(=N/O)C2)cs1 (centres undefined) | 111% | 95.6% | 123% | 68.5% | 100% | 117% | 42.9%
COc1cc2nc(-c3ccc(C)cc3)cc(OCCCNCC3CCCO3)c2cc1OC (centres undefined) | 98.5% | 54.3% | 77.5% | 59.7% | 40.7% | 83.4% | 60%
CNC(=O)c1cc(-c2ccc(NC(=O)Nc3ccc(N4CCN(C)CC4)c(C(F)(F)F)c3)cc2)nc2cccnc12 | -81.4% (active) | -93% (active) | -81.2% (active) | -100% (active) | -98.4% (active) | -94.9% (active) | 
C#Cc1nc(C2=C(C)C(=N\O)/C(=N/O)C2)cs1 | 105% | 93.7% | 109% | 72.5% | 87.3% | 113% | 67.1%
C=CCSc1ccc2c(c1)C(N1CCNCC1)=Nc1ccccc1O2 | 106% [8.25 µM] | 68% [8.25 µM] | 73.4% [8.25 µM] | 59.2% [8.25 µM] | 55.1% [8.25 µM] | -14.8% [8.25 µM] (active) | 
O=C(CN1C(=O)/C(=C/c2ccccc2)SC1=S)N1CCOCC1 | 97.5% | 96.2% | 87.2% | 80.8% | 98.3% | 112% | 100%
COc1cccc(-c2nn(-c3ccccc3)cc2-c2ccnc(N3CCN(C(=O)Nc4ccc(F)cc4)CC3)c2)c1 | 45.8% | 49.9% | 74.1% | 57.7% | 54.9% | 95.4% | 
Cc1sc2nc(NCc3ccccc3Cl)[nH]c(=O)c2c1C | 99.8% | 92.6% | 102% | 80.6% | 49.7% | 115% | 91%
CC(=O)c1ccc(Nc2nc(SC(C)C)nc(-c3ccccc3)c2C#N)cc1 | 118% | 102% | 98.6% | 90.6% | 97.5% | 123% | 
CCC/C=C/C=C/C(=O)N[C@@H](Cc1cc(F)cc(F)c1)C(=O)N[C@@H]1C(=O)N2CCC[C@H]2C(=O)N2CCCC[C@H]2C(=O)N[C@@H](C)C(=O)N2C[C@H](C)C[C@H]2C(=O)O[C@H]1C | 11.5% | 17% | 32.5% | 15% | 13.4% | 24.1% | 33.3%
COc1cc(OC)c(C2C(Cl)C(=O)N2Nc2ncnc3ccccc23)cc1OC (centres undefined) | 89.6% | 96.2% | 108% | 83% | 96.5% | 111% | 101%
CN(C)CCCNc1c2ccc(Cl)cc2nc2c1oc1ccccc12 | 53.4% | -40.6% (active) | -1.01% (active) | -21.7% (active) | -19.8% (active) | -70.8% (active) | 1.73% (active)
O=C1Nc2ccccc2Oc2ccc(S(=O)(=O)CC3CO3)cc21 (centres undefined) | 25% | 46.3% | 17.9% | 18.1% | 46.3% | 71.9% | 
Nc1c(C(=O)Nc2ccc(Cl)cc2)sc2nc(-c3cnccn3)cc(-c3cccs3)c12 | 65.3% | 77.5% | 66.3% | 55.3% | 41.6% | 104% | 80.2%
CCN1CCN(S(=O)(=O)c2oc(-c3ccc(Cl)cc3)nc2C#N)CC1 | 93.6% | 62.6% | -23.6% (active) | 31.3% | 11.6% | 115% | 91.7%
COc1cc(OC)c(S(=O)(=O)NNC(=O)c2ccncc2)cc1C(=O)/C=C/c1ccc(C)cc1 | 6.18% (active) | 83.2% | 74.8% | 26.7% | 9.81% (active) | 91.6% | 54.8%
Cn1ccnc1C(=O)/C=C/c1ccc(NC(=O)Nc2ccc(Cl)cc2)cc1 | 63.6% | 75% | 71% | 38.1% | 25% | 90.2% | 49.6%
